This passage reports outcome and AC50 results from PubChem BioAssay (EPA / NIEHS).

Each structure is given as a SMILES string. Inconclusive results are not listed. The source made the active and inactive calls. The calls were made as follows: active = hit-call score of the fitted dose curve at least 0.9, where 1 is the maximum; inconclusive = response in the unintended direction; inactive = score below 0.9.

The target in this test is Estrogen receptor (Homo sapiens) (UniProt P03372). As to the kind of experiment: ATG_ERa_TRANS: Attagene TRANS-FACTORIAL HepG2 Assay for human Estrogen Receptor alpha (ERa) (AID 2282970). The note with it: HepG2 Attagene TRANS ERa GAL4 reporter, mRNA. The procedure: ATG_TRANS is a cell-based, multiplexed-readout assay that uses HepG2, a human liver cell line, with measurements taken at 24 hours after chemical dosing in a 24-well plate.ATG_ERa_TRANS is one of 30 assay component(s) measured or calculated from the ATG_TRANS assay. It is designed to make measurements of mRNA induction, a form of inducible reporter, as detected with fluorescence intensity signals by Reverse transcription polymerase chain reaction (RT-PCR) and Capillary electrophoresis technology.Data from the assay component ATG_ERa_TRANS was analyzed into 1 assay endpoint. This assay endpoint, ATG_ERa_TRANS, was analyzed in the positive analysis fitting direction relative to DMSO as the negative control and baseline of activity. Using a type of inducible reporter, measures of mRNA for gain-of-signal activity can be used to understand the reporter gene at the transcription factor-level as they relate to the gene ESR1. Furthermore, this assay endpoint can be referred to as a primary readout, because this assay has produced multiple assay endpoints where this one serves a reporter gene function. To generalize the intended target to other relatable targets, this assay endpoint is annotated to the nuclear receptor intended target family, where the subfamily is steroidal.
Chain of Estrogen receptor (Homo sapiens) (P03372 whole entry, looked up, the tested form may be a part): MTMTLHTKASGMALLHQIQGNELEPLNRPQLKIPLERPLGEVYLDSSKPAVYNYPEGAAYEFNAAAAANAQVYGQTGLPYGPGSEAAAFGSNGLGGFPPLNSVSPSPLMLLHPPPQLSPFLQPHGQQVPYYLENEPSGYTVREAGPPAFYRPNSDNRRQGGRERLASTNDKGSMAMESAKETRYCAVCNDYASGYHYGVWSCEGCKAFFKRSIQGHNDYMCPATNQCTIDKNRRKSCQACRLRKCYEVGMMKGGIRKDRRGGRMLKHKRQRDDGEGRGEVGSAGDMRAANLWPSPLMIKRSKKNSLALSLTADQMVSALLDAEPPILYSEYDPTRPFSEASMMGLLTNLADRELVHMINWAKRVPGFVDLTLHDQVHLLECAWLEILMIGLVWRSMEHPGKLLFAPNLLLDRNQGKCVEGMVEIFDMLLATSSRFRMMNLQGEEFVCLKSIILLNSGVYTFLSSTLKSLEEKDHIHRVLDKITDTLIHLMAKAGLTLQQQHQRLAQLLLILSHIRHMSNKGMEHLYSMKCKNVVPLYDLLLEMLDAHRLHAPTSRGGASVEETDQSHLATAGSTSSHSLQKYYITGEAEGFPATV
Human liver HepG2 cells are transiently transfected with multiple reporter transcription units (MRTUs) in 6-well plates using FuGene 6 reagent (Roche; 3 ml FuGene/1 mg DNA). The MRTU constructs are regulated by a cis-regulating element (promoter). […] A major difference between the CIS and TRANS system is that in CIS activities of endogenous TFs are measured, whereas the TRANS assay evaluates changes in activities of exogenous, chimeric NR-Gal4 proteins. […] At the end of 24 hour incubation, total RNA was isolated using TriZol reagent (Invitrogen). The isolated RNA is then reverse-transcribed using oligo(dT) primer and Mo-MLV reverse transcriptase (Invitrogen) with DNAse I (Ambion) treatment for 30 min. The one-tenth of the produced cDNA was amplified by PCR using Taq DNA polymerase (Invitrogen) and two reporter sequence-specific primers. The PCR products were fluorescently labeled by primer extension with 6-arboxyfluorescein (6-FAM) 5'-labeled reporter sequence-specific primer (2 min at 95 C, 20 s at 68 C and 10 min at 72 C) and these products were digested with 5U of HpaI (New England Biolabs) for 2h at 37 C. […] The raw capillary electrophoresis data was processed using Attagraph software (Attagene).
As for `Cc1ccc(N)cc1O`, the call was inactive.
On the same count and under the same terms, the entry for `Cc1ccc(S(=O)(=O)O)cc1C` is “inactive”; for `CC(C)=CCCC(C)=CC=O` it is “inactive”.
The AC50 is the concentration giving half of the maximal activity seen. For `COc1ccc2sc(C(=O)Nc3nnn[nH]3)c(OC(C)C)c2c1`, the AC50 is 59.3 µM (active).
Take `CCC(C)(C)C(=O)O[C@H]1C[C@@H](C)C=C2C=C[C@H](C)[C@H](CC[C@@H]3C[C@@H](O)CC(=O)O3)[C@H]21`: the compound was called inactive.
Regarding `O=P(OC(CCl)CCl)(OC(CCl)CCl)OC(CCl)CCl`, the result was inactive.
The same measure, in the same setting: the entry for `COc1ccc(-n2nc(C(F)F)cc2-c2ccc(S(C)=O)cc2)cc1` (configuration not stated) is “inactive”; for `CC/C(=C\C(=N/O)C(N)=O)C(C)[N+](=O)[O-]` (configuration not stated) it is “inactive”.
On the same count and under the same terms, the entry for `CC(C)CCO` is “inactive”.
For the compound `CC(C)=CCCC(C)CCO` (configuration not stated), the half-maximal activity concentration (AC50) was 34 µM (active).
Take `COC(=O)c1c(Cl)c(Cl)c(C(=O)OC)c(Cl)c1Cl`: the outcome was inactive.
On the same count and under the same terms, the entry for `CC[C@H]1CC[C@H](NCc2cc3c(cc2OC)[C@H]2C[C@H]2C(=O)N3C)[C@H](c2ccccc2)N1` is “inactive”.
For the compound `COC(=O)c1ccccc1O`, the AC50 was 25.1 µM (active).
For `Nc1ccc(Nc2ccccc2)cc1`, the AC50 was 24.5 µM (active).
Regarding `O=C(O)c1cccc(Oc2ccccc2)c1`, the compound was classed as inactive.
Consider `Cn1cnc([N+](=O)[O-])c1Sc1ncnc2nc[nH]c12`, for which the AC50 was 46.1 µM (active).
As to `O=C(NS(=O)(=O)/C=C/c1ccccc1)c1ccc(F)cc1Cl`, the result was inactive.
Same read-out and setting: next, `O=c1n(CC2CO2)c(=O)n(CC2CO2)c(=O)n1CC1CO1` (configuration not stated): “inactive”; `COc1cccc(-c2ccc(/C=C\CN3CCCCCC3)cc2Cl)c1`: “inactive”.
With `C=CCCCCCCCCC(=O)O`, the compound was called inactive.
The same measure, in the same setting: next, `CC[C@H](C)C(=O)O[C@H]1C[C@@H](C)C=C2C=C[C@H](C)[C@H](CC[C@@H]3C[C@@H](O)CC(=O)O3)[C@H]21`: “inactive”; `CCn1nc(Cc2ccccc2)cc1C1CCN(C[C@H]2C[C@H](N(C)[C@@H](C(=O)O)C(C)C)C[C@@H]2c2cccc(F)c2)CC1`: “inactive”; `Cn1c(=O)cc(Oc2ccc(F)cc2F)c2cnc(NCC(C)(C)O)nc21`: “inactive”.
Regarding `CCOC(=O)COc1ccc2c(c1)CC(NCC(O)c1cccc(Cl)c1)CC2` (configuration not stated), the AC50 was 47.1 µM (active).
Regarding `CCCCCCCCO`, the call was inactive.
The same measure, in the same setting: next, `C=CC(=C)CCC=C(C)C`: “inactive”; `O=c1[nH]c2ccc(S(=O)CCN3CCC(Cc4ccc(F)cc4)CC3)cc2o1` (configuration not stated): “inactive”.
